# Experimental data taken from PubChem BioAssay (Tox21).
# Values without a mark were called inactive. Records with an inconclusive call do not appear. Entries that show only a call come without a potency. Calls of active or inactive are those of the source. Unless noted, calls come from the whole dose curve; as a rule, active = well fitted curve in the direction sought with a large enough effect in the repeat runs; inconclusive = weak or mixed curves; inactive = no such curve, though single readings can be large; an effect the other way counts as inactive or inconclusive.
# Columns and labels:
# [1] = qHTS assay to identify small molecule agonists of the estrogen related receptor (ERR) signaling pathway from Tox21 library (AID 1224849; calls by dose curve; note: nearly all actives have a fitted effect of over 15% in size); conditions: ERR reporter cell line, ONE-Glo luciferase, 18 h; at 92.4 µM (top of the series) unless noted
# Procedure, shortened: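 ERR reporter cells (NTP line) pre-incubated 6 hours at 37 C, then exposed to compounds for 18 hours at 37 C. ONE-Glo luciferase luminescence was read after 30 minutes at room temperature.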
# [2] = qHTS RealTime-Glo MT Cell Viability Assay in HepG2 cells - 24 hour (AID 1224867); note: nearly all actives have a fitted effect of over 50% in size; note: potency is the fitted concentration of half-maximal effect
# Procedure, shortened: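 Compound treatment began 5 h after plating HepG2 cells (600/well) with NanoLuc luciferase and prosubstrate. Plates stayed at 37 C for 40 h; luminescence was captured at six time points, 0 h through 40 h.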
# [3] = A CellTox Green Cytotoxicity Assay to monitor cytotoxicity in HEK293 cells - 0 hour (AID 1224869); note: nearly all actives have a fitted effect of over 50% in size
# Procedure, shortened: (§1)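 HEK293 cells, 600/well, were preincubated 5 hours and then exposed to compounds at 37 C for up to 40 hours. A cell-impermeant cyanine dye staining dead-cell DNA was read by fluorescence at 0, 8, 16, 24, 32 and 40 h time points.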
# [4] = qHTS RealTime-Glo MT Cell Viability Assay in HepG2 cells - 40 hour (AID 1224870); note: nearly all actives have a fitted effect of over 50% in size; note: potency is the fitted concentration of half-maximal effect
# Procedure, shortened: (§2)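 HepG2 cells (600/well) mixed with RealTime-Glo MT reagent, settled 5 h at 37 C/5% CO2 before compound addition. Nonlytic NanoLuc luminescence from viable-cell prosubstrate reduction read repeatedly during 40 h treatment at 37 C.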
# [5] = A CellTox Green Cytotoxicity Assay to monitor cytotoxicity in HEK293 cells - 40 hour (AID 1224871); note: nearly all actives have a fitted effect of over 45% in size; note: potency is the fitted concentration of half-maximal effect
# Procedure, shortened: as §1
# [6] = qHTS RealTime-Glo MT Cell Viability Assay in HepG2 cells - 8 hour (AID 1224873); note: nearly all actives have a fitted effect of over 55% in size; note: potency is the fitted concentration of half-maximal effect
# Procedure, shortened: as §2
# [7] = qHTS RealTime-Glo MT Cell Viability Assay in HEK293 cells - 40 hour (AID 1224874); conditions: RealTime-Glo luminescence; max response: active compounds read low; note: nearly all actives have a fitted effect of over 50% in size; note: potency is the fitted concentration of half-maximal effect
# Procedure, shortened: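 600 cells/well were plated with the nonlytic NanoLuc/prosubstrate reagent, pre-incubated 5 h, then given 23 nL of compound in DMSO. Incubation at 37 C for 40 h, with luminescence from viable-cell-reduced substrate read repeatedly from 0 h.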
# [8] = A CellTox Green Cytotoxicity Assay to monitor cytotoxicity in HEK293 cells - 24 hour (AID 1224875); note: nearly all actives have a fitted effect of over 45% in size; note: potency is the fitted concentration of half-maximal effect
# Procedure, shortened: as §1
# [9] = qHTS RealTime-Glo MT Cell Viability Assay in HEK293 cells - 32 hour (AID 1224868); note: nearly all actives have a fitted effect of over 50% in size; note: potency is the fitted concentration of half-maximal effect
# Procedure, shortened: (§3)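 Quantitative high-throughput screen of the Tox21 10K library in HEK293: cells and RealTime-Glo reagents plated together, compound added at 5 h, luminescence monitored through 40 h at 37 C.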
# [10] = qHTS RealTime-Glo MT Cell Viability Assay in HEK293 cells - 16 hour (AID 1224872); note: nearly all actives have a fitted effect of over 50% in size; note: potency is the fitted concentration of half-maximal effect
# Procedure, shortened: as §3
SMILES,"activity change, positive = activation [1]",Potency [2],Potency [3],Potency [4],Potency [5],Potency [6],Potency [7],Potency [8],max response [7] [%],Potency [9],Potency [10]
CN1CCN(c2ccccc2/C=C2\SCCN(c3ccc(Cl)c(Cl)c3)C2=O)CC1,-79.7%,38.9 µM (active),inactive,21.9 µM (active),43.6 µM (active),49 µM (active),12.3 µM (active),49 µM (active),–,–,–
CCc1cccc(CC)c1,-2.59%,inactive,inactive,inactive,inactive,inactive,–,inactive,23.9,–,–
CC(O)(c1ccc(Cl)cc1)c1ccc(Cl)cc1,-43.9%,–,inactive,inactive,49 µM (active),–,24.5 µM (active),49 µM (active),–,24.5 µM (active),38.9 µM (active)
Cc1ccc(Cl)c(N)c1Cl,-0.961%,inactive,inactive,–,–,inactive,–,–,-1.11,inactive,inactive
CC(C)(C)C1=CC(=O)C(C(C)(C)C)=CC1=O,-2.14% [at 42.5 µM],inactive,inactive,–,–,inactive,–,inactive,–,–,–
O=S(=O)(c1ccc(OCc2ccccc2)cc1)c1ccccc1O,-29%,inactive,inactive,inactive,inactive,inactive,19.5 µM (active),inactive,–,–,–
Oc1ccc(Cl)cc1C1CCCC1,6.21%,inactive,inactive,inactive,49 µM (active),inactive,–,54.9 µM (active),-29.3,–,24.5 µM (active)
CCCCCCCCSCc1cc(C)c(O)c(CSCCCCCCCC)c1,3.09%,inactive,inactive,inactive,inactive,inactive,–,inactive,-17.7,–,–
CCCCCCCCOC(=O)c1cc(O)c(O)c(O)c1,-45.2%,19.5 µM (active),inactive,–,–,17.4 µM (active),11 µM (active),–,–,11 µM (active),–
O=C1CCC(=O)N1,0.296%,inactive,inactive,inactive,inactive,inactive,–,inactive,–,–,–
CN(C[C@@H](CC[N+]12CCC(C3CCCCC3)(CC1)CC2)c1ccc(Cl)c(Cl)c1)C(=O)c1cc(C(F)(F)F)cc(C(F)(F)F)c1,-78.4%,21.9 µM (active),inactive,21.9 µM (active),27.5 µM (active),24.5 µM (active),2.19 µM (active),24.5 µM (active),–,–,–
CCCOC(=O)c1ccc(O)cc1,17.7% (active),inactive,inactive,inactive,inactive,inactive,–,inactive,–,–,49 µM (active)
